D2 ag-1: agonists of human D2 dopamine receptor; P14416; HEK293 T-REx D2 cells, calcium flux agonist mode; activation, % at 2 µM; 340,000 tested, 0.53% active;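 active = activation over 3 SD above normal in the single-dose calcium agonist read, cut at about 30% in these data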; also: 0% is about no effect
Target sequence (P14416 whole entry, looked up): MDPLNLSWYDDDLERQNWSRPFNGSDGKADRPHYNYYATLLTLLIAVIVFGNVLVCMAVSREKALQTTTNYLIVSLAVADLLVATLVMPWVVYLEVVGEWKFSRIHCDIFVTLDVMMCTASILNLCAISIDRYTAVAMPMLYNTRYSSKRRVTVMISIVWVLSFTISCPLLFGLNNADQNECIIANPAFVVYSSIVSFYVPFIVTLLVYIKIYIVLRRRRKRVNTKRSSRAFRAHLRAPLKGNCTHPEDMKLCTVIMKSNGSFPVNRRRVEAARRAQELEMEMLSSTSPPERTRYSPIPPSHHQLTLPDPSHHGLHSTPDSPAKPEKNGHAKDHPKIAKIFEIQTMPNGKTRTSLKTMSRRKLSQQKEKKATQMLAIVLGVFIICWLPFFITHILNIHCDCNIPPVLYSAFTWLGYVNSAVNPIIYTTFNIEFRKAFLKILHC
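Tetracycline-induced HEK293 Trex cells with D2 receptor force-coupled to calcium signaling, plated overnight at 30 C and loaded with no-wash calcium dye. Calcium flux read kinetically for 180 s after compound addition; responses flag agonists.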
D2 PAM-1: positively modulates the human D2 dopamine receptor allosterically; potentiation, % at 10 µM; AID 485347; HEK293 T-REx D2, calcium flux, EC20 dopamine potentiation; P14416; 340,000 tested, 0.34% active;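 active = potentiation over 3 SD above the plate norm, cut at about 30% in these data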; also: 0% is about no effect
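Primary screen. Calcium kinetics in induced HEK293 T-REx D2 cells: compound pre-addition 180 s, EC20 dopamine, 180 s more.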
D2 antagonist: D2 dopamine receptor (human) antagonism; 340,000 tested, 2% active; HEK293 TREx D2 cells, calcium flux, dopamine EC80; AID 485344; inhibition, % at 10 µM; in the data active = inhibition above about 30%; inactive = below that, where a call was filed; also: 0% is about no effect
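Overnight-induced (tetracycline, 30 C) HEK293 T-REx cells carrying force-coupled D2 receive a no-wash calcium dye, then compound, then EC80 dopamine at 180 s; signals are read kinetically throughout.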
D2 ag-2: human D2 receptor agonism in beta-arrestin assay | 360,000 tested, 0.084% active | DiscoveRx PathHunter D2 beta-arrestin, luminescence, 90 min; 100% = 57 uM dopamine signal | P14416 | activation, % (concentration not given with the values) | AID 624465; in the data active = activation above about 40%
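DiscoveRx PathHunter D2 beta-arrestin cells (2,100/well) attached overnight, then compound-stimulated 90 min at 37 C in HBSS/10 mM HEPES/0.1% Tween-20 buffer; beta-galactosidase complementation read by luminescence after 1 h at ambient temperature. Dopamine 57 uM final (EC100) as control.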
D2 PAM-2: potentiates the human D2 dopamine receptor allosterically; P14416; DiscoveRx D2 beta-arrestin cells, luminescence, 90 min; 100% = 57 uM dopamine signal; potentiation, % (no concentration beside the values); 360,000 tested, 0.23% active; AID 624464; in the data active = potentiation above about 50%
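PathHunter D2 cells, attached overnight at 37 deg C, received compound in DMSO plus dopamine at EC20 (50 nM final) for 90 min at 37 deg C. Beta-arrestin recruitment was read as luminescence after 1 h with detection reagent at ambient temperature.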
Active calls of the source: *; / = not tested or not shown. An excerpt weighted towards active compounds, which were near 2.4% of everything screened.

SMILES	D2 ag-1	D2 PAM-1	D2 antagonist	D2 ag-2	D2 PAM-2
CCC(C)n1c(=N)c(S(=O)(=O)c2ccc(C)cc2)cc2c(=O)n3cc(C)ccc3nc21 (configuration not stated)	4	7	/	/	/
CSc1ccc(OC2CCN(Cc3ccccc3)CC2)cc1	0	-16	31*	-4	-31
COc1ccc([N+](=O)[O-])cc1NC(=S)NC(NC(=O)Cc1ccc(OC)c(OC)c1)C(Cl)(Cl)Cl (configuration not stated)	-1	-18	74*	-4	-27
COCCc1nn2c(=O)cc(COC(=O)c3ccc(C(C)(C)C)cc3)nc2s1	0	17	/	/	/
Cc1ccc(CN(C(=O)c2cccs2)C2CCS(=O)(=O)C2)cc1 (configuration not stated)	0	4	1	-1	-2
COc1cccc(OC)c1C(=O)NCCSC1CCCCC1	-2	-6	41*	1	2
OCC(CO)(CO)N=Cc1c(O)ccc2ccccc12	0	-7	-10	8	50*
Cc1nc2nc(SCC(=O)NCCCN3CCCCCC3)nn2c(C)c1Cc1ccccc1	0	5	-6	-4	-11
Cc1cc(NC(=O)C(Cl)Cl)cc2c1OCO2	/	/	/	0	-2
Cc1cc2oc(C(=O)Nc3ccc(S(=O)(=O)N4CCCCCC4)cc3)cc(=O)c2cc1C	1	-9	/	/	/
O=C(CC1C[C@H](C(=O)N2CCOCC2)[C@@]2(CCC3CCCC3)c3[nH]c4ccccc4c3CCN2C1=O)NCc1ccco1 (some centres not stated)	/	/	/	0	/
O=C1CC(N2CCOCC2)C(=O)N1c1ccccc1Cl (configuration not stated)	0	57*	-11	-5	-2
Brc1ccc(NC2=Nc3ccccc3CC2)cc1	1	-14	8	0	-8
CCc1cccc(NC(=O)C2CCCN(c3ncnc4onc(-c5ccc(F)cc5)c34)C2)c1 (configuration not stated)	/	-4	/	/	/
CCCCN1C(=O)C(CC(=O)NCCc2ccccn2)CC(C(=O)N(CC)CC)=C1C (configuration not stated)	/	/	/	5	2
Cc1cn2c(=O)cc(COC(=O)c3cccc(NC(=O)c4ccccc4C)c3)nc2s1	1	/	/	/	/
CC(C)COCC(CN(Cc1ccccc1)c1ccccc1)N1CCCC1 (configuration not stated)	38*	-17	-8	-5	-30
O=C(NCCNC1CCCCC1)c1ccco1	12	8	5	-1	-7
Oc1ccc(/C=N/N=C/c2ccc(O)c(O)c2)cc1O	0	7	12	10	4
COc1ccc(CCN(C)CC(O)COc2ccc(C(C)=O)cc2OC)cc1OC (configuration not stated)	0	2	36*	-2	-8
CC(C)c1ccc(NC(=O)CSc2ncnc3c2sc2ccccc23)cc1	/	7	/	/	/
O=C(NCc1ccccc1Cl)c1nnc(Cc2cccc(F)c2)o1	1	-5	/	/	/
COc1ccccc1C1CCN(Cc2ccc3ccccc3c2)CC1	-1	-32	85*	-2	-16
C=CCOc1ccc(CN(C)CC(=O)Nc2ccc3c(c2)CCC3)cc1	1	-3	-23	3	-6
O=C(Nc1ccc(S(=O)(=O)Nc2ccccn2)cc1)c1cccc([N+](=O)[O-])c1	0	-3	39*	3	16
SMILES	D2 ag-1	D2 PAM-1	D2 antagonist	D2 ag-2	D2 PAM-2
O=S(=O)(Nc1c(O)ccc2ccccc12)c1ccccc1	/	/	/	42*	14
COc1ccc(CNC(=O)c2cc(-c3ccccc3OC)on2)cc1	-1	-27	91*	-3	-20
Cc1cc(C)c(C#N)c(N2CCN(CCOc3ccc(Cl)cc3)CC2)n1	1	-24	121*	2	-42
CCCCCC1=CCC/C1=N\NC(=O)c1ccc2c(c1)OCO2	1	-3	31*	1	-9
c1ccc(CSc2ncn[nH]2)nc1	1	-4	42*	-2	-5
Cc1ccc(S(=O)(=O)Nc2c(C)nc3nc(C)[nH]n3c2=O)c(C)c1	1	-13	36*	1	-5
Cc1cc(OC(=O)c2ccco2)c(Sc2ccccc2[N+](=O)[O-])c(=O)o1	1	3	34*	-5	-9
